Compounds with a hit are over-represented: about 4.7% of the library has one in this group of screens.
TRHR PAM: qHTS for Small Molecule Agonists and Allosteric Enhancers of Human TRH Receptor: Primary Screen for Enhancers; Thyrotropin-releasing hormone receptor (Homo sapiens), P34981; TRHR cells, fluo-8 calcium fluorescence, EC20 TRH enhancement; enhancement, % at 2 µM; 360,000 tested, 0.66% active; AID 493056, 2011; in the data active = enhancement above about 30%; note: 0% is about no effect
Target sequence (P34981 whole entry, looked up): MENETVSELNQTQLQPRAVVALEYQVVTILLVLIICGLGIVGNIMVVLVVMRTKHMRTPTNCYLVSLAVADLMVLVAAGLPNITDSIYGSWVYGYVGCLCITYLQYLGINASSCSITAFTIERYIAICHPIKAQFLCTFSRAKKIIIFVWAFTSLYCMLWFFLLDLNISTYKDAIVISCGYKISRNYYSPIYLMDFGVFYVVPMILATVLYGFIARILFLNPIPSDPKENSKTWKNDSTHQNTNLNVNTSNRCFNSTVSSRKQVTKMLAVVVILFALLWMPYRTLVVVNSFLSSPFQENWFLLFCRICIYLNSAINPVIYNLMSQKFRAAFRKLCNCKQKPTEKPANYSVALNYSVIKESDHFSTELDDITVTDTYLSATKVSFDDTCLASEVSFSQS
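Enhancer read-out: after compound pinning and an initial kinetic agonist-mode read, an EC20 of TRH (10 nM final) was injected and fluo-8 calcium signal (Ex 480/Em 530) followed at 1 s/cycle for 100 cycles in TRHR-expressing cells.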
D1 potentiator: Potentiators of Human D1 Dopamine Receptor: qHTS. 360,000 tested, 0.036% active. D(1A) dopamine receptor (Homo sapiens), P21728. AID 504651, 2011. potentiation, % at 10 µM. HEK293 TREx D1 cells, calcium flux, dopamine EC20 potentiation; in the data active = potentiation above about 30%; note: 0% is about no effect
D1 antagonist: Antagonist of Human D 1 Dopamine Receptor: qHTS; D(1A) dopamine receptor (Homo sapiens), P21728; HEK293 TREx D1 cells, calcium flux, dopamine EC80; stronger effect = lower value; activity change, negative = inhibition, % at 10 µM; 360,000 tested, 3.2% active; AID 504652, 2011; in the data active = activity change below about -30%; note: % is set by controls: 0 for no effect and ±100 for the full control effect
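Kinetic fluorescence of a calcium dye serves as the read-out. D1-expressing Hek293 Trex cells, induced overnight at 30 C, are exposed to compound for 180 s before an EC80 dopamine addition, then read 180 s further.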
D1 ag: Allosteric Agonists of the Human D1 Dopamine Receptor: qHTS; HEK293 T-REx D1 cells, calcium flux, agonist mode; activation, % at 2 µM; 360,000 tested, 1% active; AID 504660, 2011; note: 0% is about no effect
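Inducible HEK293 T-REx D1 cells, force-coupled to calcium signalling, were plated at 4000 cells/well with tetracycline and held overnight at 30 C. After no-wash calcium dye loading, compound-evoked calcium rise over 180 s flagged agonists.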
TRHR agonist: qHTS for Small Molecule Agonists and Allosteric Enhancers of Human TRH Receptor: Primary Screen for Agonists. Thyrotropin-releasing hormone receptor (Homo sapiens), P34981. TRHR cells, calcium flux fluo-8, FDSS agonist mode. activation, % at 2 µM. 360,000 tested, 0.18% active; note: 0% is about no effect
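Steps: seed TRHR cells overnight; add fluo-8 no-wash Ca dye, RT 30 min–1.5 h; record 10 s baseline; pin-transfer compounds; monitor fluorescence 1 cycle/s for the agonist window. Calcium increases flag candidate agonists.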
* hit, by the source's call; · = no result given. Cut-off read from the data, not from the text of the source, unless noted: active = activation above about 30%; inactive = the rest.

SMILES	TRHR PAM	D1 potentiator	D1 antagonist	D1 ag	TRHR agonist
CNS(=O)(=O)c1cccc(C(=O)NCC(C)(C)N2CCCCC2)c1	0	-2	3	0	0
O=[N+]([O-])c1ccc(/C=N/NC(=S)Nc2ccccc2)o1	-4	-4	-3	9	-1
Cc1cc(C)nc(NC(=O)c2c(-c3c(Cl)cccc3Cl)noc2C)n1	15	-4	13	-1	0
COc1cc(OC)cc(OC(=O)c2cccc(S(=O)(=O)N3CCN(C)CC3)c2)c1	-2	-5	-10	5	0
COc1ccc(OC)c(CCNC(=O)c2cnn(-c3ccccc3)c2C2CCN(C(=O)OC(C)(C)C)CC2)c1	-5	0	-16	4	0
CCOC(=O)c1ccc(NC(=O)CN2C(=O)CSC(C)C2=O)cc1 (stereo not drawn)	10	1	-24	1	1
CC1CCCCN1Cc1c(O)ccc2c(=O)c(-c3nc4ccccc4s3)coc12 (stereo not drawn)	32*	-1	-5	2	0
O=C(CN(Cc1ccccc1)C(=O)c1cccc([N+](=O)[O-])c1)Nc1c(Cl)cc(Cl)cc1Cl	-10	6	-17	2	0
CCN1C(=O)c2cccc3c(N)ccc(c23)C1=O	60*	4	-22	231*	284*
Cc1ncc(CN2CCC(C(=O)Nc3ccc(-n4cccn4)cc3)CC2)s1	30*	13	2	4	0
CC#CC(=O)N1CCC(Oc2cccc(C(=O)NCc3ccccn3)c2)CC1	-11	3	13	2	0
COC(=O)c1cc(C(=O)NCc2ccccc2)c(=O)[nH]c1C	-1	6	-6	2	0
Cc1cc(C(=O)COC(=O)c2ccc(F)cc2F)c(C)n1C1CC1	-1	0	8	2	0
O=C(Nc1ccc(S(=O)(=O)NCc2ccccc2)cc1)Nc1ccc2c(c1)OCO2	3	-10	-40*	8	1
O=C(Cc1ccc(Cl)c(Cl)c1)NC1CCCCCC1	-4	-2	0	1	0
N#CCCN(Cc1cccnc1)S(=O)(=O)c1ccc2ccccc2c1	2	0	-37*	0	-1
CCCc1nc2ccccc2n1CCOc1ccccc1	-7	-21	-49*	21	0
Cc1ccc(-n2cc(CNCCCn3cccn3)c(-c3cccc(C)c3)n2)cc1	-1	-15	-41*	44*	1
CC(=O)NC1=NN(C(C)=O)C(C)(c2cccnc2)S1 (stereo not drawn)	3	-2	-46*	7	0
O=C(OCc1c(Cl)nc2sccn12)c1cc2c(s1)CCCC2	33*	-3	4	3	0
COc1cc(C(=O)Nc2ccc(C(C)=O)cc2)c(Br)c(OC)c1OC	-2	-3	-3	6	-1
CCOC(=O)c1c(C)n(-c2ccc(OC)cc2)c2ccc(O)c(CN(C)C)c12	-8	0	5	14	3
Cc1ccccc1CN1C(=O)c2ccccc2Sc2ccc(C(=O)NC(C)c3ccccc3)cc21 (stereo not drawn)	4	-2	-12	1	1
CCCCNC(=O)Cn1c(=O)cc(C)c2c(C)nn(-c3cccc(Cl)c3C)c21	-6	-5	-4	-1	0
O=C(O)CCC(=O)N1CCN(c2nc(-c3ccccc3)c3cc(Br)ccc3n2)CC1	6	-1	10	0	0
SMILES	TRHR PAM	D1 potentiator	D1 antagonist	D1 ag	TRHR agonist
Cc1ccc(C(C)C)c(OCC(=O)OCc2c(C)noc2C)c1	-21	-5	-3	2	0
COc1ccc(C(=O)NNC(=S)NC(=O)c2ccco2)cc1	2	5	-7	8	2
CC(C)(C)C1CCc2c(sc(NC(=O)C3CC=CCC3C(=O)O)c2C#N)C1 (stereo not drawn)	7	0	-40*	0	0
Oc1cc2c(cc1O)[C@@H](c1ccccc1)CNCC2	-7	-6	-91*	5	-1
COc1ccc(Br)cc1CNC(=O)C1CCN(S(=O)(=O)N2CCCCC2)CC1	-7	-2	-30	-1	1
Cc1cc2c3nonc3ccc2n1C	-11	-3	-34*	2	0
COc1ccc(C(=O)N2CCN(C(=O)C3COc4ccccc4O3)CC2)cc1OC (stereo not drawn)	-6	0	7	2	1
CC1CCCCC12NC(=O)N(CC(=O)N1CCN(S(=O)(=O)Cc3ccccc3)CC1)C2=O (stereo not drawn)	9	-5	-35*	1	1
CC(=O)N1CCc2c(sc3c2c(=O)n(CCc2ccccc2)c(=O)n3Cc2cccc(C)c2)C1	2	-5	-13	6	1
O=C(NC1CCN(Cc2ccc(Cl)c(Cl)c2)CC1)c1ccccc1	-2	-6	-33*	6	0
CC(C)(C)C(=O)COC(=O)CNC(=O)c1ccc(Oc2ccccc2)cc1	-3	7	-49*	159*	0
CCOc1ccc(CCNC(=O)c2cn(CC)c3ccc(S(=O)(=O)N4CCc5ccccc5C4)cc3c2=O)cc1OCC	-4	9	-47*	0	1
Cc1ccc(NC(=O)C2CCN(C(=O)c3ccco3)CC2)cc1	11	0	-15	-1	0
O=S(=O)(c1ccc(Cl)cc1)N1CCN(S(=O)(=O)c2ccc3c(c2)OCCO3)CC1	11	8	20	2	0
CC(=O)Nc1ccc(S(=O)(=O)N(C)CC(=O)N(C)Cc2sccc2C)cc1	1	-9	-32*	1	0
CCc1ccc2oc(C(=O)N3CCN(c4ccc(OC)cc4)CC3)cc(=O)c2c1	-1	-6	-41*	6	-1
CCN(CC)C(=O)COc1ccc(N(C)S(=O)(=O)c2ccc(NC(C)=O)cc2)cc1	-4	-7	-38*	2	1
COc1ccc2cnn(Cc3ccccc3)c(=O)c2c1OC	14	0	-11	3	-1
CCC(Oc1ccc(C)cc1)C(=O)Nc1ccccc1C(=O)N1CCOCC1 (stereo not drawn)	-2	14	-15	2	0
OC(COc1ccc(F)cc1Cl)CN1CCC(Cc2ccccc2)CC1 (stereo not drawn)	-5	-7	-72*	61*	0
Cc1ccc(C)c(Nc2cc(C(=O)NCCCN(C)C3CCCCC3)c3ccccc3n2)c1	1	2	-34*	54*	5
COCCn1c(=NC(=O)CSCC(=O)N2CCOCC2)sc2ccccc21	1	-5	-46*	0	0
COc1ccc(CCNC(=O)C(=O)NCC2OCCN2S(=O)(=O)c2ccc(OC)cc2)cc1 (stereo not drawn)	1	-7	-35*	12	-1
CC(C)S(=O)(=O)c1csc(C(=O)Nc2ccc(F)cc2)c1N	0	-18	-56*	1	0
Cn1nnnc1SCCCNCc1cc(Cl)ccc1OCc1ccccc1	-2	-1	-26	40*	1

Screening data from PubChem.
